Assay [1] concerns the target T1, 3-phosphoinositide-dependent protein kinase 1 (Homo sapiens) (UniProt O15530).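 Further: values are mean inhibition of PDK1.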
T1 sequence (whole entry): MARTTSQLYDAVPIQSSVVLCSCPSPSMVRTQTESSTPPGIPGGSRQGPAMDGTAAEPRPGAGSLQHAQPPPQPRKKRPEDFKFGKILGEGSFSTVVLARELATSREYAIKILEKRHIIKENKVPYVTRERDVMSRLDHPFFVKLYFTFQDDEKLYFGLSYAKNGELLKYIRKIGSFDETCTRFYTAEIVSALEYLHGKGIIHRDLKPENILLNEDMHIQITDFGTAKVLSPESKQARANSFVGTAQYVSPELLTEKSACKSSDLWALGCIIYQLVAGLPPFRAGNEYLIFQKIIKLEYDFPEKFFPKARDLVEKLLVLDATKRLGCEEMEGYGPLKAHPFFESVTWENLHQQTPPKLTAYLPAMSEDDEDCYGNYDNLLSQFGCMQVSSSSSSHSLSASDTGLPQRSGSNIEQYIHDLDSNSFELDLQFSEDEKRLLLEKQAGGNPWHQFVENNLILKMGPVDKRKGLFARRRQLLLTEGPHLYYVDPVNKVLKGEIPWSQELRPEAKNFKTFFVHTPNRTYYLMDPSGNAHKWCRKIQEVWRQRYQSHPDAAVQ
The note with it: at 0.1 µM.

Assay [2] concerns the target cAMP-dependent protein kinase catalytic subunit alpha (Homo sapiens) (UniProt P17612). The note with it: at 0.1 µM.
Assay [3] has the same target. The note with it: at 1 µM.
Assay [4] deals with Protein kinase C alpha type (Homo sapiens) (UniProt P17252). The note with it: at 0.1 µM.
Assay [5] has the same target. The note with it: at 1 µM.
The target of assay [6] is Protein kinase C beta type (Homo sapiens) (UniProt P05771). The note with it: at 0.1 µM.
Chain of Protein kinase C beta type (Homo sapiens) (P05771 2-671 limits assumed): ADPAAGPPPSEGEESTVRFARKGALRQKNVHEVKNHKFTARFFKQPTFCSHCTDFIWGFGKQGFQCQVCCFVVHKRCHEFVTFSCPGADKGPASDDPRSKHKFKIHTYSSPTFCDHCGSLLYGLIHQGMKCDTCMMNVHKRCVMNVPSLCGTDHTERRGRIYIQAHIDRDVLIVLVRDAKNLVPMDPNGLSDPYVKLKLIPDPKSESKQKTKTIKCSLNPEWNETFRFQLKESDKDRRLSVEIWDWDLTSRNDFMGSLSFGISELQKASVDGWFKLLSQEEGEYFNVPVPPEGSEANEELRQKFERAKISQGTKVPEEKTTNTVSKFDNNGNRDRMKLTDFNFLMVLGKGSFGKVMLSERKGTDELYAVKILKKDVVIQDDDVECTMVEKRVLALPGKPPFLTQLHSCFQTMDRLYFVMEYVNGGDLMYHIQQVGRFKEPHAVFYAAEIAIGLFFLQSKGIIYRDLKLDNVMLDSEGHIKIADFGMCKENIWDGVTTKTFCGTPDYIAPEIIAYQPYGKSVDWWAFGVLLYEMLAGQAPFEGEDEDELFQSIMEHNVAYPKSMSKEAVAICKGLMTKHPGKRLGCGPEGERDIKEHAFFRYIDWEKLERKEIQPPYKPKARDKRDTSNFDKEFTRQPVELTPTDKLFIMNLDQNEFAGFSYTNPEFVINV
Assay [7] addresses Protein kinase C eta type (Homo sapiens) (UniProt P24723). The note with it: at 0.1 µM.
Assay [8] shares this target. The note with it: at 1 µM.
The target of assay [9] is Protein kinase C gamma type (Homo sapiens) (UniProt P05129). The note with it: at 0.1 µM.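 Further: values are mean percent inhibition of PKC gamma.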
For assay [10], the target named is Protein kinase C beta type (Homo sapiens) (UniProt P05771). The note with it: at 1 µM.

The term inhibition denotes the relative decrease from the control value, in per cent.

Molecules are shown by their SMILES.

Chain of Protein kinase C eta type (Homo sapiens) (P24723 whole entry): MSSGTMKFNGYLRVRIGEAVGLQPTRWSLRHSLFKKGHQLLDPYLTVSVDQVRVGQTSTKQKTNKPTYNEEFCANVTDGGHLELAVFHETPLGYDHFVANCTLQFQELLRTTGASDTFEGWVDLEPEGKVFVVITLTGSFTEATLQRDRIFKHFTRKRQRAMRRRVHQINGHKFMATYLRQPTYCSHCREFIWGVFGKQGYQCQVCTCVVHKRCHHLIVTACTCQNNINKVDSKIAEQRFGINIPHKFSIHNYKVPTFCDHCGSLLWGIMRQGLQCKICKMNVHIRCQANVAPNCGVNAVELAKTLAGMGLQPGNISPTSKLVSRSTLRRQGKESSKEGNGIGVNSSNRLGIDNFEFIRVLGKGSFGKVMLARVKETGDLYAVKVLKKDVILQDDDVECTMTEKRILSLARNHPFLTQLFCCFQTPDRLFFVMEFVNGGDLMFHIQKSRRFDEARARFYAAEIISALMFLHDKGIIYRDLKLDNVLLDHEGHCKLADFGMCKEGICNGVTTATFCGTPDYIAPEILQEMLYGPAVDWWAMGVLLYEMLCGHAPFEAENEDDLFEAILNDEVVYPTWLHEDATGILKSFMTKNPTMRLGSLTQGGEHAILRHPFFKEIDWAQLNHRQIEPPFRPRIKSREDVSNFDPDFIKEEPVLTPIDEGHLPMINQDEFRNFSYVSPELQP

In the case of `NS(=O)(=O)c1ccc(N/C=C2\C(=O)Nc3ccc4ncsc4c32)cc1`, the inhibition in assay [1] was 20.8%; in assay [2], 2.9%; in assay [3], 6.91%; in assay [4], 1.26%; in assay [5] it was 3.04%; in [6], -0.49%. For the same molecule, the values for the inhibition in assay [7], in assay [8] and in assay [9] were 1.67%, 6.53% and 1.16%, respectively.
As for `CCn1c(-c2nonc2N)nc2c(C#CC(C)(C)O)ncc(OC[C@@H]3CCCN3)c21`, the inhibition in assay [1] is 0.24%; in [2], 68.7%; in assay [3], 81.2%; in assay [4], 2.42%; in assay [5], 18.4%; in assay [6] it was 30.1%. The inhibition in assay [10] is 61.3%; in assay [7], 87.1%; in assay [8], 96.3%; in assay [9] it was 9.3%.
Regarding `NC(=O)c1sc(-n2cnc3cc(C(F)(F)F)ccc32)cc1OCc1ccccc1Br`, the inhibition in assay [1] was 2.62%; in assay [2], 2.16%; in assay [3], 1.95%; in assay [4], 0.19%; in [5], 1.07%; in [6], 0.86%. Further, the inhibition in assay [10] is -1.32%; in assay [7] it was 3.02%; in assay [8], -0.28%; in [9], 0.48%.
For the molecule `Cc1cc(-c2ccco2)cc(C)c1/C=C/c1cncc(-c2nn[nH]n2)c1`, the inhibition is -0.25% in assay [1]; -2.7% in [2]; 1.88% in [3]; 0.15% in assay [4]; 0.97% in assay [5]; -0.49% in assay [6]. The inhibition in assay [10] was determined as 0.6%; in assay [7] it was 1.26%; in assay [8], 2.42%; in assay [9], 0.18%.
For the molecule `CCn1c(-c2nonc2N)nc2c(C#CC(C)(C)O)nc(O[C@@H](CN)c3ccccc3)cc21`, the inhibition in assay [1] worked out at 3.51%; in [2], 80.3%; in assay [3], 81.6%; in assay [4] it was 15.8%; in [5], 69.7%; in assay [6], 44.8%. Moreover, the inhibition in assay [10] is 71.4%; in [7], 96.3%; in assay [8], 99%; in assay [9], 54.7%.
With `NS(=O)(=O)c1ccc(-c2ccc3c(NC(=O)C4CC4)n[nH]c3c2)cc1`, the inhibition in assay [1] was 2.67%; in assay [2], 1.34%; in [3], 1.63%; in [4], 0.82%; in [5] it was 0.13%; in assay [6], -1.4%. For the same molecule, the inhibition was -0.63% in assay [10], 3.31% in assay [7], -0.1% in assay [8] and -1.07% in [9].
For the molecule `CCn1c(-c2nonc2N)nc2c(C#CCN)ncc(OCCCN)c21`, the inhibition was 1.2% in assay [1]; 7.1% in assay [2]; 1.06% in assay [4]; 4.21% in [5]; 14.7% in [6]; 47.8% in assay [10]. Also, the inhibition in [7] is 19.6%; in [8], 73.4%; in assay [9], 3.97%.
As for `Nc1nonc1-c1nc2cnccc2n1C1CCCCC1`, the inhibition was determined as 0.3% in assay [1]; 19.5% in assay [2]; 2.45% in assay [4]; 38.4% in [5]; 31% in assay [6]; 65.3% in assay [10]. In addition, the inhibition in assay [7] was found to be 42.3%; in [8], 88.5%; in assay [9], 8.45%.
Take `COc1cccc(COc2cc(-n3cnc4ccccc43)sc2C(N)=O)c1`: the inhibition was 12.1% in [1]; 2.47% in assay [2]; 0.86% in assay [3]; -0.54% in [4]; 0% in assay [5]; -0.69% in assay [6]. Besides, the inhibition amounted to 0.94% in assay [10], 0.43% in assay [7], 1.12% in [8] and 1.09% in assay [9].
Take `COc1cccc(-n2ncc3c(N/N=C/c4ccncc4)ncnc32)c1`: the inhibition in assay [1] came to 3.34%; in [2] it was 1.96%; in [3], 4.25%; in assay [4], 2.71%; in assay [5], 8.07%; in [6], 1.63%. For the same molecule, the inhibition in assay [10] came out at 7.79%; in assay [7], 4.72%; in assay [8] it was 2.1%; in assay [9], 1.76%.
Take `Fc1ccc(-c2ncn(C3CCNCC3)c2-c2ccnc(Oc3ccccc3)n2)cc1`: the inhibition in assay [1] was 0.7%; in assay [2], 7.46%; in assay [3], 43.6%; in assay [4], -3.5%; in [5], -0.8%; in assay [6], 0.95%. In addition, the inhibition in [10] is 8.43%; in assay [7] it was 3.65%; in assay [8], 1.37%; in [9], 0.03%.
Regarding `COc1cc(C=NNc2ncnc3c2cnn3Cc2ccccc2)ccc1O`, the inhibition in assay [1] is -3.37%; in assay [2] it was -0.54%; in [3], 5.93%; in assay [4], -0.63%; in assay [5], 3.5%; in [6], 0.36%. Besides, the inhibition is 3.19% in assay [10], -5.63% in [7], -0.89% in assay [8] and -2.68% in [9].
As to `COc1cc2c(cc1Nc1nc(Nc3ccsc3C(N)=O)c3cc[nH]c3n1)N(C(=O)CN(C)C)CCC2`, the inhibition in assay [1] was 0.7%; in [2], 4.62%; in assay [3], 3.81%; in assay [4], 1.91%; in [5], 10.2%; in assay [6], -0.18%. Further, the inhibition was 1.94% in assay [10], 1.28% in [7] and 3.46% in assay [8].
With `CCn1c(-c2nonc2N)nc2c(C#CC(C)(C)O)ncc(OCC3CCNCC3)c21`, the inhibition in assay [1] was 2.18%; in assay [2], 44.1%; in [4], -1.9%; in assay [5] it was 13.4%; in assay [6] it was 29.9%; in assay [10] it was 64.4%. For the same molecule, the inhibition in [7] was found to be 83.7%; in [8], 97.8%; in [9] it was 6.74%.

Source of the values: ChEMBL document CHEMBL1961873, “Compounds: GSK PKIS; Assays: Nanosyn kinase panel” (2012).
